The sample as a whole holds a higher share of hits than the screen did.
HT1080-NT tox = qHTS for induction of synthetic lethality in tumor cells producing 2HG: qHTS for the HT-1080-NT fibrosarcoma cell line; actives 1.6% (n = 360,000); HT-1080-NT fibrosarcoma viability, CellTiter-Glo ATP luminescence, 48 h; Potency, µM (doses to about 46.1 µM), hits mostly cytotoxic;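 also: NT is the 2HG producing partner of a matched IDH1 knockdown line; nearly all actives have a fitted effect of over 55% in size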
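Viability by CellTiter-Glo luminescence after 48 h compound exposure at 37C of HT-1080-NT cells (750/well, RPMI, 5% FBS). % activity scaled between DMSO wells and medium-only wells, then curve-fitted and categorized by curve class.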
IL-1B inflam inh = qHTS for Inhibitors of Inflammasome Signaling: IL-1-beta AlphaLISA Primary Screen | THP-1 LPS/ATP IL-1B secretion, AlphaLISA, 16 h; stronger effect = lower value | activity change, % at 57.5 µM | actives 4.7% (n = 360,000) | AID 743279, 2014; in the data active = activity change below about -50%; inconclusive = mostly about -30% to -49%
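THP-1 cells pretreated 1 hr with compounds (up to 57.5 uM final), then stimulated with LPS (250 ng/mL final) plus ATP (1.25 mM final); secreted IL-1B measured by AlphaLISA after 16 hr, decreased signal indicating inhibition.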
12-LOX inh = Primary qHTS assay for inhibitors of human arachidonate 12S-lipoxygenase (ALOX12): Round 2; purified 12hLO, xylenol orange hydroperoxide absorbance; Potency, µM (top dose mostly 108 µM), hits mostly inhibitors; actives 1.1% (n = 580,000); AID 1671190, 2021
Target sequence (P18054 whole entry, looked up): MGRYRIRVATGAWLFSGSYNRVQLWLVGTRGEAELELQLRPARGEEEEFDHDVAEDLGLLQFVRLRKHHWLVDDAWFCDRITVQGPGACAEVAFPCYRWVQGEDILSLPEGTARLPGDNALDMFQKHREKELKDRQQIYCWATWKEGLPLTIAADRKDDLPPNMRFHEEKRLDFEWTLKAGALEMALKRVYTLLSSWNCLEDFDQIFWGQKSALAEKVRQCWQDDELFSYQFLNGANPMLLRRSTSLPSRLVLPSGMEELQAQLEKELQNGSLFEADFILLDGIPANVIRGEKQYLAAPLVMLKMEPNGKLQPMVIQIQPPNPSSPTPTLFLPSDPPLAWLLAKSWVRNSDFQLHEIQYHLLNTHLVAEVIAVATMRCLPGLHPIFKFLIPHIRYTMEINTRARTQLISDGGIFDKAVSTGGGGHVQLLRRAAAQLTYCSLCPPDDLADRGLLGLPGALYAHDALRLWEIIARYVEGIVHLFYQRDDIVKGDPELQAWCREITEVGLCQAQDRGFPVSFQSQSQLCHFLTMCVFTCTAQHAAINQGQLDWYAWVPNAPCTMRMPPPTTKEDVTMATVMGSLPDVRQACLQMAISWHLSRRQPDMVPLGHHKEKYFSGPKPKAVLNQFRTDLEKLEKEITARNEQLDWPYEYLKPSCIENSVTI
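Purified human 12hLO (150 nM final) in 25 mM Hepes, 0.01% Triton X-100, pH 7.0 was preincubated 15 min at room temperature with compound. Then 40 uM arachidonic acid was added, 30 min. Hydroperoxide was read by Fe-XO absorbance ratio 573/405 nm.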
HT1080 IDH1KD tx = qHTS for induction of synthetic lethality in tumor cells producing 2HG: qHTS for the HT-1080-IDH1KD cell line; HT-1080 IDH1 knockdown viability, ATP luminescence, 48 h; Potency, µM (doses to about 46.1 µM), most hits filed as cytotoxic; actives 2% (n = 360,000); AID 686971, 2013
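Using the IDH1-knockdown HT-1080 line run in the same batch and compound series as the NT line, viability after 48 h at 37 °C was determined by CellTiter-Glo luminescence and expressed as % activity.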
DT40 TDP1 no CPT = qHTS for Inhibitors of human tyrosyl-DNA phosphodiesterase 1 (TDP1): qHTS in cells in absence of CPT; DT40 Tdp1-/- hTDP1 cells, no CPT, ATP luminescence, 48 h; Potency, µM (titrated, usually from 46.2 µM), usual class: inhibitors; actives 15% (n = 420,000); AID 686978, 2013; also: nearly all actives have a fitted effect of over 55% in size
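Growth kinetics read by CellTiter-Glo luminescence after ≥48 hr at 37 °C. Cells: DT40 Tdp1-/- stably carrying human TDP1, 400 per well, compound exposure in the absence of CPT (DMSO vehicle).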
DT40 TDP1 CPT = qHTS for Inhibitors of human tyrosyl-DNA phosphodiesterase 1 (TDP1): qHTS in cells in presence of CPT. chicken DT40 Tdp1-/-;hTDP1 cells + 20 nM CPT, ATP luminescence, 48 h. Potency, µM (series often up to 46.2 µM), actives largely listed as inhibitors. actives 12% (n = 420,000); also: nearly all actives have a fitted effect of over 55% in size
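Cell growth measured by CellTiter-Glo luminescence after a minimum 48 h, 37 C compound exposure with 20 nM CPT in Tdp1-knockout DT40 cells stably expressing hTDP1, seeded 400/well; qHTS titration format.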
Numbers stand for hits; – = inactive; ? = inconclusive; · = no result shown; [ ] = another dose, or the depositor's remark. Unless noted, calls follow the shape of the dose curve; as a rule, active = well fitted curve in the direction sought with a large enough effect; inconclusive = small, poorly fitted or top-dose-only effect, or another doubt; inactive = no such curve, though single readings can be large; an effect the other way counts as inactive or inconclusive.

SMILES | HT1080-NT tox | IL-1B inflam inh | 12-LOX inh | HT1080 IDH1KD tx | DT40 TDP1 no CPT | DT40 TDP1 CPT
CSc1nc(C(=O)N2CCCC(N3CCN(c4ccccc4C)CC3)C2)cs1 (centres undefined) | – | – | – | – | 18µM | 21µM
COCCOC(=O)c1[nH]c2c(c1C)C(=O)CC(c1cccs1)C2 (centres undefined) | ? | – | – | 4.6µM | 1.3µM | 1.2µM
Clc1ccc(CN2C3=NCCN3c3ccccc32)c(Cl)c1 | · | · | – | · | · | ·
CCOC(=O)N1CCN(C(=S)NC(=O)c2cncc(Br)c2)CC1 | – | – | – | – | ? | ?
Cc1cc(N2CCCCS2(=O)=O)cc(C)c1S(=O)(=O)N(C)CCc1ccncc1 | · | · | – | · | · | ·
CCCC(=O)NC(Nc1cc(C(F)(F)F)ccc1Cl)C(Cl)(Cl)Cl (centres undefined) | ? | – | – | ? | 18.4µM | 18.4µM
NC(=O)c1ccccc1N/C=C/C(=O)c1cccs1 | – | – | – | – | – | –
O=C(NNc1ccccc1)Nc1ccccc1F | – | – | ? | – | 7.3µM | ?
CN(C)/N=C/c1cc([N+](=O)[O-])ccc1O | – | – | – | – | ? | –
COc1ccc(-c2c(C#N)c(N)nc3c2CCc2ccccc2-3)cc1OC | ? | – | – | 20.6µM | 7.31µM | 8.2µM
S=C(NCCSCc1ccccc1Cl)Nc1ccccc1 | – | – | 35.5µM | ? | ? | ?
O=C(O)c1ccccc1NS(=O)(=O)c1ccc(N/N=C/c2c(-c3ccccc3)[nH]c3ccccc23)c([N+](=O)[O-])c1 | · | · | 13µM | · | · | ·
O=C(CSCc1cnn(-c2ccccc2)c1-n1cccc1)NCc1cccnc1 | – | – | – | – | ? | ?
CC[n+]1c(/C=C/c2ccc(OC)c(OC)c2)ccc2ccccc21 | – | – | 7.94µM | – | ? | ?
Cc1ccc(C(C)C)c(OCCSc2nc(-c3cccs3)nc3cc(=O)[nH]n23)c1 | · | · | – | · | ? | ?
COc1ccccc1N1CCN(c2nc(CNC(=O)c3ccccc3F)nc3ccccc23)CC1 | · | · | – | · | 8.2µM | ?
Nc1cccc(-c2nc3cc(S(=O)(=O)c4ccc5oc(-c6cccc(N)c6)nc5c4)ccc3o2)c1 | ? | – | – | ? | ? | 8.2µM
CCOc1cc(C(=O)N2CCc3c([nH]c4ccccc34)C2c2ccccc2)cc(OCC)c1OCC (centres undefined) | · | · | – | · | 5.8µM | 6.51µM
CCOc1ccccc1N1CCN(CC(=O)Nc2ccnn2C2CCCC2)CC1 | – | – | – | – | ? | 13µM
O=[N+]([O-])c1cccc(OCCN2CCC(Cc3ccccc3)CC2)c1 | ? | -65.9 | 0.631µM | ? | ? | ?
NCC(c1cccs1)c1c[nH]c2ccccc12 (centres undefined) | · | · | – | · | · | ·
COC(=O)[C@H](Cc1ccc(OC)cc1)NC(=O)[C@H]1CN(C(=O)c2cccnc2)CCN1S(C)(=O)=O | · | · | – | · | · | ·
Cc1ccc(NC(=O)N2CCC3(CC2)CC(Cc2nc(-c4ccccc4)no2)CCO3)cc1C (centres undefined) | · | · | – | · | · | ·
O=C(Cn1cc(SCc2cccc(F)c2)c2ccccc21)N1CCOCC1 | · | · | – | · | ? | ?
CCC(C)(C)C(=O)Nc1ncc(S(=O)(=O)c2ccc([N+](=O)[O-])cc2)s1 | – | – | ? | – | ? | ?
N#Cc1ccc(CSc2nccc(C(F)(F)F)n2)cc1 | · | · | – | · | · | ·
CCOc1ccccc1N(CC(=O)Nc1ccc(OC)cc1)S(=O)(=O)c1ccccc1 | – | – | – | – | ? | ?

Screening results from PubChem.
